# In publication PMC7862700, “An all-to-all approach to the identification of sequence-specific readers for epigenetic DNA modifications on cytosine”:
# Tests used:
# Assay in all cases: DAPPL (digital affinity profiling via proximity ligation, sequencing); 10 mM Tris-HCl pH 7.5, 50 mM NaCl, 1 mM DTT, 4% glycerol, room temperature, 30 min; GST-TFs on glutathione beads, 16-mer random dsDNA library, 0.1% formaldehyde crosslink after washing; high values mean tight binding
# [1] = target: T1, FLI1 (Homo sapiens, UniProt Q01543 1-452); conditions: protein: recombinant; tags: N-terminal GST; dsDNA, one strand shown
# T1 sequence: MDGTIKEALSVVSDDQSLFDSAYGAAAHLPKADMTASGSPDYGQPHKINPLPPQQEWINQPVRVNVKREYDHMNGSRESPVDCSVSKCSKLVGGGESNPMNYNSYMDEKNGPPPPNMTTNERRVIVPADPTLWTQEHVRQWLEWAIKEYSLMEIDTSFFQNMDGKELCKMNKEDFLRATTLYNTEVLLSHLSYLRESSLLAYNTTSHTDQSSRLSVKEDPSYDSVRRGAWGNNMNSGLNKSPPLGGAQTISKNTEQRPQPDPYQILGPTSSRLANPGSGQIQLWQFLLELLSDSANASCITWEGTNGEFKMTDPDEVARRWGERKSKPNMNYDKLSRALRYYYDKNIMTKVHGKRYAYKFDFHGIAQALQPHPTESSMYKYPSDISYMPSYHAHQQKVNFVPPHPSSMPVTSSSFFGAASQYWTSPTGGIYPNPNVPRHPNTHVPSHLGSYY
# Summary of the method: (§1)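 Pools of DNA-barcoded human transcription factors, expressed in yeast as GST fusions on glutathione beads and combined with a tag-only sample, were incubated with 200 nmole of a 16-mer random double-stranded DNA library. Incubation took 30 min at room temperature in Tris/NaCl/DTT/glycerol buffer and was followed by washing, 0.1% formaldehyde crosslinking, proximity ligation (BsaI/T4 ligase, 1 h, 37 °C), PCR amplification and sequencing on an Illumina NextSeq500. Binding signal is the ratio of a hexamer's read frequency for a factor to its frequency for the tag-only sample.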
# [2] = target: T2, ELK1 (Homo sapiens, UniProt P19419 1-428); conditions: protein: recombinant; tags: N-terminal GST; dsDNA, one strand shown
# T2 sequence: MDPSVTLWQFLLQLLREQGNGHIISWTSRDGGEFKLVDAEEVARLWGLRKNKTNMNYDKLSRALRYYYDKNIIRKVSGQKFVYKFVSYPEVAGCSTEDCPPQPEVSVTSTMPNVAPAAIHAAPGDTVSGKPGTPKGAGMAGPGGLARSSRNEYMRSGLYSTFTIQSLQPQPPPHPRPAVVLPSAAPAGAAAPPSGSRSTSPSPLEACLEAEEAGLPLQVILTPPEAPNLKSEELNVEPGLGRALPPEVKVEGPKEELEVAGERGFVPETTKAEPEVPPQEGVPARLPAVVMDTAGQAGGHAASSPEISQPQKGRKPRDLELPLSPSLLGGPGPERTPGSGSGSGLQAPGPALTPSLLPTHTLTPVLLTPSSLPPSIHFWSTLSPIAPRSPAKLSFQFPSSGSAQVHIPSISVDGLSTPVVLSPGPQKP
# Summary of the method: as §1
# [3] = target: T3, GABPA (Homo sapiens, UniProt Q06546 1-454); conditions: protein: recombinant; tags: N-terminal GST; dsDNA, one strand shown
# T3 sequence: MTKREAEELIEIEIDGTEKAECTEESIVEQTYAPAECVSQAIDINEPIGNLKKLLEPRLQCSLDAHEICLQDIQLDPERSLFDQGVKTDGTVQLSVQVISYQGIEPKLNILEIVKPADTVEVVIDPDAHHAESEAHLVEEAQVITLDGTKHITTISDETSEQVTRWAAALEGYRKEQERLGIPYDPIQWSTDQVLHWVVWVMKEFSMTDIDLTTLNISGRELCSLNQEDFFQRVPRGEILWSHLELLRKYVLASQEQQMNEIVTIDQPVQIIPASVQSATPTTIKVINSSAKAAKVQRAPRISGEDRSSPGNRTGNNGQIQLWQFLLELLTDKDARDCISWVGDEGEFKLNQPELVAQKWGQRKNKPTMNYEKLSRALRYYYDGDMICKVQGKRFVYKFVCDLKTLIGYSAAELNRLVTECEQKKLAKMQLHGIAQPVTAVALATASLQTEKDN
# Summary of the method: as §1
# [4] = target: T4, ERG (Homo sapiens, UniProt P11308 1-479); conditions: protein: recombinant; tags: N-terminal GST; dsDNA, one strand shown
# T4 sequence: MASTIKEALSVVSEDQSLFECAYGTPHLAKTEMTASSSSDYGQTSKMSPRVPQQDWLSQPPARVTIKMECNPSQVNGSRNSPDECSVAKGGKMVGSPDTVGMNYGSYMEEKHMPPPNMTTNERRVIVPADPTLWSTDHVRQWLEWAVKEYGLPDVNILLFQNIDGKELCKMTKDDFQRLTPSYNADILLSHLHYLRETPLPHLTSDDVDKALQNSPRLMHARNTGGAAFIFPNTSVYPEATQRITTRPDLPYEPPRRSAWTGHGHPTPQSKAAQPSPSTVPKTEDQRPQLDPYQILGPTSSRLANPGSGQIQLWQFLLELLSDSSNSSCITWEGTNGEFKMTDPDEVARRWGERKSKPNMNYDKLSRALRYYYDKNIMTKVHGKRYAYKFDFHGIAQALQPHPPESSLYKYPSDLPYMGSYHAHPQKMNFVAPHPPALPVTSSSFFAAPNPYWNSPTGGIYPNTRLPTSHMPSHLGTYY
# Summary of the method: as §1
# [5] = target: ELF1 (Homo sapiens, UniProt P32519 1-619); conditions: protein: recombinant; tags: N-terminal GST; dsDNA, one strand shown
# Chain of ELF1 (P32519 whole entry): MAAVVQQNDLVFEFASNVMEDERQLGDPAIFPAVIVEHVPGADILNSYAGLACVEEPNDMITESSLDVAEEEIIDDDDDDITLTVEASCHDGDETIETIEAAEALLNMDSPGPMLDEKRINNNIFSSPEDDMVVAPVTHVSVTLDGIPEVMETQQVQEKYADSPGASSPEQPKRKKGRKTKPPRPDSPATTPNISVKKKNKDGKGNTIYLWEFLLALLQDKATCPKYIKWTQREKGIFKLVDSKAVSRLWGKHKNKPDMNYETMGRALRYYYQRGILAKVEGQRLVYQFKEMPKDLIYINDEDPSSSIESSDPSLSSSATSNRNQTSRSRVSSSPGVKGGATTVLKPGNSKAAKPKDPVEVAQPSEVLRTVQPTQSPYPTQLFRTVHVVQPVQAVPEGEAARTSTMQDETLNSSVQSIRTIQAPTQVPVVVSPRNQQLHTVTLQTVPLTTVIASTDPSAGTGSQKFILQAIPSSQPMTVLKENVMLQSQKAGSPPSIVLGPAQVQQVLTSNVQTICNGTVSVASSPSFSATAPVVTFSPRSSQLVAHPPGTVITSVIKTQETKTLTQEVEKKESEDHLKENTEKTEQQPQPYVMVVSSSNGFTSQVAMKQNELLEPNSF
# Summary of the method: as §1
# [6] = target: T5, EHF (Homo sapiens, UniProt Q9NZC4 1-300); conditions: protein: recombinant; tags: N-terminal GST; dsDNA, one strand shown
# T5 sequence: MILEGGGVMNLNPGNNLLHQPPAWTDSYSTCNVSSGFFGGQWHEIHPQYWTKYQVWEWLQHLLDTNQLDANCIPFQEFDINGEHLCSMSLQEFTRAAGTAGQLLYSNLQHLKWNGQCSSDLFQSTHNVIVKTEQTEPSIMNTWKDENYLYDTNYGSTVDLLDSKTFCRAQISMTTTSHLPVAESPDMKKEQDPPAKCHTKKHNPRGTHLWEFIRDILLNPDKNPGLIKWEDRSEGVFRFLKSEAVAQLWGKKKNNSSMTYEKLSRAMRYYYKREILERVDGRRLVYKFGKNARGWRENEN
# Summary of the method: as §1
# [7] = target: SPI1 (Homo sapiens, UniProt P17947 1-270); conditions: protein: recombinant; tags: N-terminal GST; dsDNA, one strand shown
# Summary of the method: as §1
# [8] = target: SPIB (Homo sapiens, UniProt Q01892 1-262); conditions: protein: recombinant; tags: N-terminal GST; dsDNA, one strand shown
# Chain of SPIB (Q01892 whole entry): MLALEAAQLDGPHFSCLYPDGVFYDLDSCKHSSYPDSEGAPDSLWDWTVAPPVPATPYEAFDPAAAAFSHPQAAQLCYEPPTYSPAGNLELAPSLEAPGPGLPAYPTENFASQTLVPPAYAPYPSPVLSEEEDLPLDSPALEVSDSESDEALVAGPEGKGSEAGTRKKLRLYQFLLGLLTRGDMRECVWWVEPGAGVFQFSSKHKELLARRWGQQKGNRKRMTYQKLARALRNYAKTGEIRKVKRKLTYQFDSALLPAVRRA
# Summary of the method: as §1
# [9] = target: T6, ELK3 (Homo sapiens, UniProt P41970 1-407); conditions: protein: recombinant; tags: N-terminal GST; dsDNA, one strand shown
# T6 sequence: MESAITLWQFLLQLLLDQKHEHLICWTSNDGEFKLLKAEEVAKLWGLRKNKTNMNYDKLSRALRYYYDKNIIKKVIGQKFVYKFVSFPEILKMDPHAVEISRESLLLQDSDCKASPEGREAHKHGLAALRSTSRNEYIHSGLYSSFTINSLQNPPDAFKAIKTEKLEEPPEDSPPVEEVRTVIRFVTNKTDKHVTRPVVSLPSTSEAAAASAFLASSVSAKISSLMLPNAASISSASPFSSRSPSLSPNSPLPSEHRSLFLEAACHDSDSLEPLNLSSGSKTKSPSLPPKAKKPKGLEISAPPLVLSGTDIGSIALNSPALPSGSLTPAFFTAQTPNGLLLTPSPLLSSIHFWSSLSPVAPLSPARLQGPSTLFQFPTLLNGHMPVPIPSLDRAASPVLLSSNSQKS
# Summary of the method: as §1
# [10] = target: T7, FEV (Homo sapiens, UniProt Q99581 1-238); conditions: protein: recombinant; tags: N-terminal GST; dsDNA, one strand shown
# T7 sequence: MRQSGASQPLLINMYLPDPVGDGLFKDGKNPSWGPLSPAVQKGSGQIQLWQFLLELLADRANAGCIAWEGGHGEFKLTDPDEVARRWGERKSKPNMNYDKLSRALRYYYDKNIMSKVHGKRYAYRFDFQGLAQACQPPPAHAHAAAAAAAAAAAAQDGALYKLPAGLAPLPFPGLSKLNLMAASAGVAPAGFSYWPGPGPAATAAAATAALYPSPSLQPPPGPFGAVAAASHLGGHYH
# Summary of the method: as §1
# [11] = target: ETV5 (Homo sapiens, UniProt P41161 1-510); conditions: protein: recombinant; tags: N-terminal GST; dsDNA, one strand shown
# Chain of ETV5 (P41161 whole entry): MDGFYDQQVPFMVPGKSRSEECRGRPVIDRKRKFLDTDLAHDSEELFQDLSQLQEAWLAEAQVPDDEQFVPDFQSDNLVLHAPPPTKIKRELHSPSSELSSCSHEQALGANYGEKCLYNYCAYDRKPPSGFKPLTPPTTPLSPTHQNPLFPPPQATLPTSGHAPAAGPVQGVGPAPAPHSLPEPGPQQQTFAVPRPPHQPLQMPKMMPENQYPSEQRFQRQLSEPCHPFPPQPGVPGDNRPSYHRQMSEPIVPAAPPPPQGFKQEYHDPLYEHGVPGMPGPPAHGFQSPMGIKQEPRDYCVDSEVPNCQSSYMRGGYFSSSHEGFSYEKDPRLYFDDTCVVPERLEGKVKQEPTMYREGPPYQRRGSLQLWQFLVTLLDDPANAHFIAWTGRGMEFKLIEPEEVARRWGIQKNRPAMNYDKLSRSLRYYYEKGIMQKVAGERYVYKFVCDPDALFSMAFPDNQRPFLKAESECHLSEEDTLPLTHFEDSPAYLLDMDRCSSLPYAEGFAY
# Summary of the method: as §1
# [12] = target: HSF1 (Homo sapiens, UniProt Q00613 1-529); conditions: protein: recombinant; tags: N-terminal GST; chain copies: 3; dsDNA, one strand shown
# Chain of HSF1 (Q00613 whole entry): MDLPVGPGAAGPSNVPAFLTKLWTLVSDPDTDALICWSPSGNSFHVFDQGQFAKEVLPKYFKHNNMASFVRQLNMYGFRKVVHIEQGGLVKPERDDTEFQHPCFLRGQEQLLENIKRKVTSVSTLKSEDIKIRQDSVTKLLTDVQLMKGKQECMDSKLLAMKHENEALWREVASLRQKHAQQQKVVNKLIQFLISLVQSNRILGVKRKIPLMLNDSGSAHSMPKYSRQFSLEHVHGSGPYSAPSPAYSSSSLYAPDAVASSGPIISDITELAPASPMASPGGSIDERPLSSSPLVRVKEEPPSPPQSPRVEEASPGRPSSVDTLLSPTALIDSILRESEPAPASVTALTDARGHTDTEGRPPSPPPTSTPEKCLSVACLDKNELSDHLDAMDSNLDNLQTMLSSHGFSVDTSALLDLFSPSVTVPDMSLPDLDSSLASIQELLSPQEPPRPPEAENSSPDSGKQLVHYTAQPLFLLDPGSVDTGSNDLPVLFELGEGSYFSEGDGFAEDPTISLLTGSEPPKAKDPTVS
# Summary of the method: as §1
# [13] = target: T8, SPIC (Homo sapiens, UniProt Q8N5J4 1-248); conditions: protein: recombinant; tags: N-terminal GST; dsDNA, one strand shown
# T8 sequence: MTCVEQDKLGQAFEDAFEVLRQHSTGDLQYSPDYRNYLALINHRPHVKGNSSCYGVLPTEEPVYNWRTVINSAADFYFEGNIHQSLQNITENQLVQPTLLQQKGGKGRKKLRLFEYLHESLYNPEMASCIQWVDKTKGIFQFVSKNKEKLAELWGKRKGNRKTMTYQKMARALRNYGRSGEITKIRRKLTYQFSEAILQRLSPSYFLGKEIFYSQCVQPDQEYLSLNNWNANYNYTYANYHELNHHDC
# Summary of the method: as §1
# [14] = target: ELF4 (Homo sapiens, UniProt Q99607 1-663); conditions: protein: recombinant; tags: N-terminal GST; dsDNA, one strand shown
# Chain of ELF4 (Q99607 whole entry): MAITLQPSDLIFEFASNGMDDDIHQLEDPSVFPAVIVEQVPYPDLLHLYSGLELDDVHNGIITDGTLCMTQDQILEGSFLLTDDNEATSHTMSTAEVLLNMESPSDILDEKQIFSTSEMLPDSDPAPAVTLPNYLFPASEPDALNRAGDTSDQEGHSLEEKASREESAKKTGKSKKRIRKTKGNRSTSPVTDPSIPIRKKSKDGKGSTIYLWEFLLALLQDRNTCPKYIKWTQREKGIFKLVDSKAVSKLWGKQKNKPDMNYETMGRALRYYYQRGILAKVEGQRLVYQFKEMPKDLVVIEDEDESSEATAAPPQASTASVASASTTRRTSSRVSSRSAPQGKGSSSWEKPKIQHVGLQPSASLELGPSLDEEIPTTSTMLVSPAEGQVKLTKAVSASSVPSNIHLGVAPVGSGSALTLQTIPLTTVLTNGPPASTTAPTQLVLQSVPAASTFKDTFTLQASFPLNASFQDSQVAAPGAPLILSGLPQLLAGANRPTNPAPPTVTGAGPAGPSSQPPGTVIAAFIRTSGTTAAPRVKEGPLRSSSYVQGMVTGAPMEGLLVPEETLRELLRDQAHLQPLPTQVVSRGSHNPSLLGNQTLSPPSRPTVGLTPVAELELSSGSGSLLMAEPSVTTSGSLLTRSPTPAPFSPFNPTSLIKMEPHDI
# Summary of the method: as §1
# [15] = target: T9, ELK4 (Homo sapiens, UniProt P28324-2 1-405); conditions: protein: recombinant; tags: N-terminal GST; dsDNA, one strand shown
# T9 sequence: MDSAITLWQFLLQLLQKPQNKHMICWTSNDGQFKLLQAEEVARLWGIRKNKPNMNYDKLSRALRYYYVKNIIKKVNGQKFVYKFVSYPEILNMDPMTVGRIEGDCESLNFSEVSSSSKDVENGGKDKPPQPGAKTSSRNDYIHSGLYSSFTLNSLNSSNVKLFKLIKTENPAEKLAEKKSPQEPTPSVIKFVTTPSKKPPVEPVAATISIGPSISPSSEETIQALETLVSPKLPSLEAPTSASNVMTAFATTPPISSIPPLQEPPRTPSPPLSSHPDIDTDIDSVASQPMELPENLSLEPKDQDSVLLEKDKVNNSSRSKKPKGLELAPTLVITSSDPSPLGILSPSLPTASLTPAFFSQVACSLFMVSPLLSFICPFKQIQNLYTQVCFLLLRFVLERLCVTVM
# Summary of the method: as §1
# [16] = target: T10, ETV2 (Homo sapiens, UniProt O00321 1-342); conditions: protein: recombinant; tags: N-terminal GST; dsDNA, one strand shown
# T10 sequence: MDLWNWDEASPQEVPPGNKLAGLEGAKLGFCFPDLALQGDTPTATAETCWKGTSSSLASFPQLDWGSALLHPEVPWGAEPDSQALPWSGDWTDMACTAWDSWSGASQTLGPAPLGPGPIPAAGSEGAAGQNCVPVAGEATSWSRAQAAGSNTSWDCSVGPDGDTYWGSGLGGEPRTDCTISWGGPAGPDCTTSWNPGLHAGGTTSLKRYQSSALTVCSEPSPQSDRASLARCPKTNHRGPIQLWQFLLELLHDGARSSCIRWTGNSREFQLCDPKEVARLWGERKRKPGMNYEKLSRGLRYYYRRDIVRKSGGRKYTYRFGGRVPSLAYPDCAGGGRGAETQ
# Summary of the method: as §1
# [17] = target: T11, ELF3 (Homo sapiens, UniProt P78545 1-371); conditions: protein: recombinant; tags: N-terminal GST; dsDNA, one strand shown
# T11 sequence: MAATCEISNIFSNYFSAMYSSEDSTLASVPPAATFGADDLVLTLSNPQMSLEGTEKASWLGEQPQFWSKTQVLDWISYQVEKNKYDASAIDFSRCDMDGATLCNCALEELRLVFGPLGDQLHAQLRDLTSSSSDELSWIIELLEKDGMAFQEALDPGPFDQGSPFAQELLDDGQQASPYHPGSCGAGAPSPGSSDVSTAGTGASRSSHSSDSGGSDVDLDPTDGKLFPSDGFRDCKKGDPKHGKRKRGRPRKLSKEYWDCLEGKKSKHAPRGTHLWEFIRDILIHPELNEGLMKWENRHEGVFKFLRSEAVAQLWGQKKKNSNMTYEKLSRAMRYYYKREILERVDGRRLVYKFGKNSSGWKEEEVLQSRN
# Summary of the method: as §1
# [18] = target: CRX (Homo sapiens, UniProt O43186 1-299); conditions: protein: recombinant; tags: N-terminal GST; dsDNA, one strand shown
# Chain of CRX (O43186 whole entry): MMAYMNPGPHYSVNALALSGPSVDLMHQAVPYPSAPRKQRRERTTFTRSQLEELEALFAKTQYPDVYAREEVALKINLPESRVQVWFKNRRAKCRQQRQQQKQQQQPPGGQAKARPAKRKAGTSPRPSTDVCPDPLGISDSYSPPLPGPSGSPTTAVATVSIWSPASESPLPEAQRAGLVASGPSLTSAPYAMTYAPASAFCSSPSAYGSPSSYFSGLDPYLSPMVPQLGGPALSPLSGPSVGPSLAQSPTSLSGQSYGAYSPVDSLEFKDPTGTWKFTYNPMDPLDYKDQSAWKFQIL
# Summary of the method: as §1
# [19] = target: ETV1 (Homo sapiens, UniProt P50549 1-477); conditions: protein: recombinant; tags: N-terminal GST; dsDNA, one strand shown
# Chain of ETV1 (P50549 whole entry): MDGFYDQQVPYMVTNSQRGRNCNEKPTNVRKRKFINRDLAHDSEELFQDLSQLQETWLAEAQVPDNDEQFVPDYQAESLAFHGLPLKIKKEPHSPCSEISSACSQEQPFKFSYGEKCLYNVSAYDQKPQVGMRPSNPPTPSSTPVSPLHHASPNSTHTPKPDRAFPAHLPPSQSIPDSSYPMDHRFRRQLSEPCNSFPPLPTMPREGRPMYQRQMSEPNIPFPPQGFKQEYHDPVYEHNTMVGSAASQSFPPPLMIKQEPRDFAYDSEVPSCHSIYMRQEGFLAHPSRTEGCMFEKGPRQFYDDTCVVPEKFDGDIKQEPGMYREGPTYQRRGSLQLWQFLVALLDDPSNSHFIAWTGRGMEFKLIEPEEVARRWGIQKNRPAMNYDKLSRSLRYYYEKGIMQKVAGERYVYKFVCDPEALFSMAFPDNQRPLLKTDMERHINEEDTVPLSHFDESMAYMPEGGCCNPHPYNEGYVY
# Summary of the method: as §1
sequence,measurement,setting,value
TCACTC,binding signal,[1],"1.16 fold enrichment (6-mer frequency, TF over GST control)"
same,binding signal,[2],"1.19 fold enrichment (6-mer frequency, TF over GST control)"
same,binding signal,[3],"1.28 fold enrichment (6-mer frequency, TF over GST control)"
same,binding signal,[4],"1.18 fold enrichment (6-mer frequency, TF over GST control)"
same,binding signal,[5],"1.34 fold enrichment (6-mer frequency, TF over GST control)"
same,binding signal,[6],"1.27 fold enrichment (6-mer frequency, TF over GST control)"
same,binding signal,[7],"1.21 fold enrichment (6-mer frequency, TF over GST control)"
same,binding signal,[8],"1.26 fold enrichment (6-mer frequency, TF over GST control)"
same,binding signal,[9],"1.18 fold enrichment (6-mer frequency, TF over GST control)"
same,binding signal,[10],"1.23 fold enrichment (6-mer frequency, TF over GST control)"
same,binding signal,[11],"1.19 fold enrichment (6-mer frequency, TF over GST control)"
same,binding signal,[12],"1.11 fold enrichment (6-mer frequency, TF over GST control)"
same,binding signal,[13],"1.3 fold enrichment (6-mer frequency, TF over GST control)"
same,binding signal,[14],"1.24 fold enrichment (6-mer frequency, TF over GST control)"
same,binding signal,[15],"1.34 fold enrichment (6-mer frequency, TF over GST control)"
same,binding signal,[16],"1.35 fold enrichment (6-mer frequency, TF over GST control)"
same,binding signal,[17],"1.26 fold enrichment (6-mer frequency, TF over GST control)"
same,binding signal,[18],"1.05 fold enrichment (6-mer frequency, TF over GST control)"
same,binding signal,[19],"1.18 fold enrichment (6-mer frequency, TF over GST control)"
